Compound activity: PubChem BioAssay, National Center for Advancing Translational Sciences (NCATS)
The list is not random: actives were taken first. Their share in the collection is about 2.1%.
Abeta yeast res = A-beta toxicity reversal in yeast; yeast expressing A-beta42, growth rescue, OD600, 48 h; response scale: 0% DMSO, 100% iron-clioquinol control; Potency, µM (top dose mostly 46.1 µM), hits mostly activators; actives 0.063% (n = 410,000); also: nearly all actives have a fitted effect of over 55% in size
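Yeast A-beta toxicity model in growth medium with pinned compounds, 48 h at 30 C; growth read as absorbance at 600 nm. Normalized to FeCl3/clioquinol equimolar mix (positive) and DMSO (negative).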
aSyn rescue = inhibitors of alpha-synuclein toxicity in yeast; Yeast expressing alpha-synuclein, growth rescue, BacTiter-Glo, 24 h; Potency, µM (doses to about 46.1 µM), without a hit: at the top dose growth rescue (activation), most hits filed as activators; actives 0.14% (n = 370,000); AID 652106; also: % of control where 0% means no effect; nearly all actives have a fitted effect of over 65% in size
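Galactose-induced alpha-syn yeast (OD600=0.02, raffinose-pregrown) + pinned cpd, 24 hr, 30 deg C; growth by BacTiter-Glo luminescence. Growth restoration scores as activation.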
TDP43 rescue = TDP-43 toxicity inhibition in yeast; Potency, µM (top dose mostly 46.1 µM), without a hit: at the top dose growth rescue (activation), usual class: activators; actives 1.8% (n = 410,000); TDP-43 expressing yeast growth rescue, BacTiter-Glo, 24 h; also: % of control where 0% means no effect; nearly all actives have a fitted effect of over 50% in size
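Yeast expressing TDP-43 (pregrown in raffinose, seeded at OD600=0.02 in galactose medium) exposed to compounds 24 hr at 30 deg C. Growth read by BacTiter-Glo luminescence; rescue of toxicity appears as increased signal.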
FUS yeast rescue = suppressors of FUS proteinopathy in yeast; Potency, µM (titrated, usually from 76.6 µM), most hits filed as activators; S. cerevisiae FUS-expressing, growth rescue, OD600, 24 h; actives 0.24% (n = 390,000);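 also: plate controls were DMSO vehicle for no effect and reference control for full effect; nearly all actives have a fitted effect of over 55% in size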
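FUS-expressing yeast, raffinose-pregrown, induced in 2% galactose minimal medium at OD 0.005; compounds in a dilution series, 24hr at 30C. Growth restoration read as absorbance at 600 nm. CP55940 positive control, DMSO negative.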
* hit, by the source's call; [ ] = another dose, or the depositor's remark. Calls follow the shape of the dose curve; as a rule, active = well fitted curve in the direction sought with a large enough effect; inconclusive = small, poorly fitted or top-dose-only effect, or another doubt; inactive = no such curve, though single readings can be large; an effect the other way counts as inactive or inconclusive. Potency is read from the fitted curve at half-maximal effect.

For CCn1c(COc2ccc(C)cc2)nnc1SCC(=O)Nc1cc(OC)ccc1OC the results were Abeta yeast res inactive, aSyn rescue 2.4%, TDP43 rescue 12.6µM* and FUS yeast rescue inconclusive.
Screening COc1cc(/C=C/C(=O)c2ccc3c(c2)OCCO3)cc(OC)c1OC returned Abeta yeast res inactive, aSyn rescue 8.3%, TDP43 rescue inconclusive and FUS yeast rescue inactive.
CSc1nnc(-c2cccs2)n1C was read as Abeta yeast res inactive, aSyn rescue -4.1%, TDP43 rescue -3.6% and FUS yeast rescue inactive.
For CC(=O)c1cccc(Nc2nc(-c3cccc(C)c3)nc3ccccc23)c1 the results were Abeta yeast res inactive, TDP43 rescue 15.8µM* and FUS yeast rescue inconclusive.
Screening COc1cc2nc(C)sc2cc1SC returned Abeta yeast res inactive, aSyn rescue -1.5%, TDP43 rescue 20µM* and FUS yeast rescue inconclusive.
For COC(=O)c1ccc(NC(=S)NCCc2cccc(C)c2)cc1 the results were Abeta yeast res inactive, aSyn rescue -6.6%, TDP43 rescue 8.91µM* and FUS yeast rescue inactive.
CCCCNc1c(-c2cccc(-c3ccc(OC)cc3)c2)nc2ccc(C)cn12 was read as Abeta yeast res inactive, aSyn rescue -71.8%, TDP43 rescue -92.9% and FUS yeast rescue inactive.
For CCN(CC)c1nn2c(=O)c(C(=O)NCc3ccccc3Br)cnc2s1 the results were Abeta yeast res inactive, TDP43 rescue 25.4% and FUS yeast rescue inactive.
CC1=C(C(=O)Nc2ccccc2)C(c2ccccn2)n2nc(SCc3ccccc3)nc2N1 (stereo not drawn) was read as Abeta yeast res inactive, TDP43 rescue 14.1% and FUS yeast rescue inactive.
Screening CC(C)c1cc(-c2nc(-c3ccc(Br)cc3)no2)n[nH]1 returned Abeta yeast res inactive, TDP43 rescue inconclusive and FUS yeast rescue inactive.
COc1ccc(-c2cc3ccc(O)c(CN4CCOCC4)c3oc2=O)cc1OC was read as Abeta yeast res inactive, TDP43 rescue 0.7%[9.22 µM] and FUS yeast rescue inactive.
COc1ccccc1NC(=O)c1oc2ccccc2c1NC(=O)c1ccc(S(=O)(=O)N(C)C)cc1 was read as Abeta yeast res inactive, TDP43 rescue 16.4% and FUS yeast rescue inactive.
Screening COc1ccc(CCNC(=O)c2oc3ccc(OC)cc3c2C)cc1 returned Abeta yeast res inactive, aSyn rescue -6.1%, TDP43 rescue 3.98µM* and FUS yeast rescue inactive.
`COC(=O)c1ccc(CSc2nnc(Nc3ccc(OC)cc3)s2)o1` gave Abeta yeast res inactive, aSyn rescue 0.1%, TDP43 rescue 14.4% and FUS yeast rescue inactive.
For COc1cc(CN2C(=O)C(CCc3ccccc3)ON=C2c2cnccn2)cc(OC)c1 (stereo not drawn) the results were Abeta yeast res inactive, aSyn rescue 1.0%, TDP43 rescue 35.5µM* and FUS yeast rescue inactive.
`COc1ccccc1-c1cc(C(=O)N2CCN(c3ccccc3OC)CC2)no1` gave Abeta yeast res inactive, aSyn rescue 19.1%, TDP43 rescue 17.8µM* and FUS yeast rescue inactive.
For O=C1c2ccccc2C(=O)N1c1ccccc1 the results were Abeta yeast res inactive, aSyn rescue 0.4%, TDP43 rescue 3.8% and FUS yeast rescue inactive.
CC1(c2ccc(F)cc2)OC(=O)c2c1ccc1ccccc21 (stereo not drawn) was read as Abeta yeast res inactive, aSyn rescue -12.4%, TDP43 rescue 12.6µM* and FUS yeast rescue inactive.
`O=C(NCc1cccc(Cl)c1)c1cc(COc2ccc3ncccc3c2)on1` gave Abeta yeast res inactive, aSyn rescue -10.9%, TDP43 rescue 14.1µM* and FUS yeast rescue inactive.
For CCOC(=O)C1CCN(S(=O)(=O)c2ccc3[nH]c4c(c3c2)CCCC4)CC1 the results were Abeta yeast res inactive, aSyn rescue 16.7%, TDP43 rescue inconclusive and FUS yeast rescue inactive.
For Cc1c(Cl)cccc1NC(=S)NCCc1ccc(Cl)cc1 the results were Abeta yeast res 10µM*, aSyn rescue 10.5%, TDP43 rescue inconclusive and FUS yeast rescue inactive.
Screening CC1Cc2ccccc2N1C(=O)/C=C/c1cccc(F)c1 (stereo not drawn) returned Abeta yeast res inactive, aSyn rescue 6.1%, TDP43 rescue 20µM* and FUS yeast rescue inactive.
